Laboratory results taken from PubChem BioAssay.
Activity calls are given as the source filed them.

What was measured:
[1] = optical density shifts of acrAB sulA E. coli – strain DRC41, OD650, 48 h, E. coli filamentation inducer project, primary screen (AID 1152); settings: higher = more signal, called active from +8 up or from −8 down;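 further: E. coli MC1000 strain DRC41 lacking acrAB efflux pump and sulA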
[2] = probe aLefty1 binding on compound microarray – biochemical, small-molecule microarray, 635/667 nm fluorescence, primary screen (AID 1153); settings: higher = more signal;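 further: score merges spot fluorescence with signal-to-noise ratio from the scanned slide images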
[3] = plasmodial surface anion channel blockers, osmotic lysis – cell-based, P. falciparum Indochina, OD700, 1 h, primary screen (AID 1154); settings: P. falciparum Indochina infected RBC osmotic lysis, higher = more signal, called active from +8 up or from −8 down
[4] = plasmodial surface anion channel blockers, osmotic lysis – cell-based, P. falciparum Indochina, OD700, 2 h, primary screen (AID 1155);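 further: lysis reports solute entry through the parasite surface anion channel PSAC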; settings: P. falciparum Indochina infected erythrocytes, higher = more signal, called active from +8 up or from −8 down
[5] = changes in parasitized red cell lysis, either direction – P. falciparum Indochina, OD700, 3 h, PSAC antagonist project, primary screen (AID 1156); settings: P. falciparum-infected erythrocytes, osmotic lysis, higher = more signal, called active from +8 up or from −8 down
[6] = plasmodial surface anion channel blockers, osmotic lysis – cell-based, P. falciparum Indochina, OD700, 18 h, primary screen (AID 1157); settings: P. falciparum Indochina infected erythrocytes, osmotic lysis OD700, 18 h; higher = more signal, called active from +8 up or from −8 down
[7] = S6 kinase pathway phospho-S6 level changes – cell-based, A549, cytoblot, luminescence, serum-stimulated, primary screen (AID 1158); settings: 5 h, higher = more signal;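 further: serum-stimulated A549 lung adenocarcinoma cells; signal is phosphorylated S6 detected by cytoblot immunostaining with HRP secondary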
[8] = molecular target: NADPH oxidase 2 (Homo sapiens) (UniProt P04839); assay: compounds shifting NOX2 Amplex Red fluorescence – cell-based, HEK293-NOX2, PMA-stimulated, NOX inhibitor project, primary screen (AID 1159); settings: 45 min, higher = more signal, called active from +8 up or from −8 down; further: test concentration not given here
Sequence of NADPH oxidase 2 (Homo sapiens) (P04839 whole entry, looked up): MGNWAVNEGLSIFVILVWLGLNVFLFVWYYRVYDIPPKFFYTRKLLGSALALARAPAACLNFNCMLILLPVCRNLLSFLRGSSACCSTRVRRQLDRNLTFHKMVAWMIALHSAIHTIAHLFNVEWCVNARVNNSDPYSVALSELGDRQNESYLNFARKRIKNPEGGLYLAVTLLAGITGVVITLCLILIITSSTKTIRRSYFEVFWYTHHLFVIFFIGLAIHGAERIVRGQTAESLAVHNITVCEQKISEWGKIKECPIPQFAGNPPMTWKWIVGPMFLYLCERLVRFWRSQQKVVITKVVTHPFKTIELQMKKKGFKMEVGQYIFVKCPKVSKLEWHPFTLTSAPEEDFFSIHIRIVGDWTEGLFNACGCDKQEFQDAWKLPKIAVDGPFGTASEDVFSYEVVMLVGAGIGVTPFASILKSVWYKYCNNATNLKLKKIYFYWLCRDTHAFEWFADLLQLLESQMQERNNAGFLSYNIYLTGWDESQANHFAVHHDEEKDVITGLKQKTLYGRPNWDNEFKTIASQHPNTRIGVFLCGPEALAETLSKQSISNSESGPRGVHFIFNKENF

[9] = molecular target: NADPH oxidase 4 (Homo sapiens) (UniProt Q9NPH5); assay: compounds shifting NOX4 Amplex Red fluorescence – cell-based, HEK293-NOX4, tetracycline-induced, NOX inhibitor project, primary screen (AID 1160); settings: HEK293-NOX4, Amplex Red H2O2 fluorescence, 45 min; higher = more signal, called active from +8 up or from −8 down
Sequence of NADPH oxidase 4 (Homo sapiens) (Q9NPH5 whole entry, looked up): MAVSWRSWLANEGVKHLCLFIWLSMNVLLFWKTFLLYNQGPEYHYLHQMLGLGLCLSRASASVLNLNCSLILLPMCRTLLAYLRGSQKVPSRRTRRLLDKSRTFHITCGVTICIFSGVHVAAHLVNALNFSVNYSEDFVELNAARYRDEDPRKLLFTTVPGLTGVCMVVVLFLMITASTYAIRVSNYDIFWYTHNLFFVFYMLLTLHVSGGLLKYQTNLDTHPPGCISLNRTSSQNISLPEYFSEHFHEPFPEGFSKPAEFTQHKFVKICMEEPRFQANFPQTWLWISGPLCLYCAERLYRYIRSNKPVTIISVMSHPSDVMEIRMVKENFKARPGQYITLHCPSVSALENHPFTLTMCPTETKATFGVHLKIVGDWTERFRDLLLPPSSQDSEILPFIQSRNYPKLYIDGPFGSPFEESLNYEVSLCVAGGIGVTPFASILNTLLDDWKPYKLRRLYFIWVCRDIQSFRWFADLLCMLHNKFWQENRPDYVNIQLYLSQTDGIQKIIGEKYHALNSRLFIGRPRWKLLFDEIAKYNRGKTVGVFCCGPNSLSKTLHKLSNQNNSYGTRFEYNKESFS

[10] = molecular target: NADPH oxidase 5 (Homo sapiens) (UniProt Q96PH1); assay: compounds shifting NOX5 Amplex Red fluorescence – cell-based, HEK293-NOX5, NOX inhibitor project, primary screen (AID 1161); settings: HEK293-NOX5, ionomycin, 45 min, higher = more signal
Sequence of NADPH oxidase 5 (Homo sapiens) (Q96PH1 whole entry, looked up): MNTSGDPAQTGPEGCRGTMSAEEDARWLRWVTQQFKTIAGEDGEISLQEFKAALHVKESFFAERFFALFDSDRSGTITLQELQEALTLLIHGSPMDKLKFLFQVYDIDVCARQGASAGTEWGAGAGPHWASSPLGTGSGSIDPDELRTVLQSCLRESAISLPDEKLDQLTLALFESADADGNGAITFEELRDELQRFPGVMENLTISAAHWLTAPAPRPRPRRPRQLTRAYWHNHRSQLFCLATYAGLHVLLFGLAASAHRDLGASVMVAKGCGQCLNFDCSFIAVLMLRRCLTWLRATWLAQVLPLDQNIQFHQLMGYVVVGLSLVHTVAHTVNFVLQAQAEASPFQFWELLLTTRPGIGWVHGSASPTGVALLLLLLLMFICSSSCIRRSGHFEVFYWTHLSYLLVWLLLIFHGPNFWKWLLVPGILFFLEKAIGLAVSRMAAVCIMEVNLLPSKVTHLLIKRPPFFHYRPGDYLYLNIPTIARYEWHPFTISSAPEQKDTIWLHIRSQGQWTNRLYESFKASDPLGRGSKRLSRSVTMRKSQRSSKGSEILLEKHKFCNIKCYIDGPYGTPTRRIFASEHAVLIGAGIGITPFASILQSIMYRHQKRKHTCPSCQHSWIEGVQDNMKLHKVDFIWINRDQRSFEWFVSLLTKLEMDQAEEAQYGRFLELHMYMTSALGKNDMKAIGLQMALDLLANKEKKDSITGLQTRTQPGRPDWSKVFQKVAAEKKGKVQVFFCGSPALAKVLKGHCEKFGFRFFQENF

Compound	z-score [1]	composite z-score [2]	z-score [3]	z-score [4]	z-score [5]	z-score [6]	z-score [7]	z-score [8]	z-score [9]	z-score [10]
CCOC(=O)C[C@H]1[C@H](OC(=O)c2cc3ccccc3oc2=O)[C@@H](NC(=O)CC(C)C)c2cc(OCCCO)ccc2N1C(=O)c1ccc2ccccc2n1	-0.618 (inactive)	-0.0061	9.02 (active)	1.25 (inactive)	0.609 (inactive)	0.647 (inactive)	-0.679	1.01 (inactive)	1.23 (inactive)	0.7
COCCOC(=O)N1C(=O)[C@@]2(c3cc(C#CCCO)ccc31)[C@H](c1ccc(OCCO)cc1)N1[C@H](c3ccccc3)[C@H](c3ccccc3)OC(=O)[C@H]1[C@@H]2C(=O)Nc1nc2ccccc2s1	-0.0929 (inactive)	0.181	3.74 (inactive)	1.5 (inactive)	0.258 (inactive)	0.678 (inactive)	-0.115	1.58 (inactive)	1.26 (inactive)	1.43
Cc1ccc(S[C@]2(C(=O)NCc3ccccc3)CC(=O)N(C3CCCCC3)[C@@H]2c2ccc(CO)cc2I)cc1	-0.148 (inactive)	-0.142	5.8 (inactive)	1.34 (inactive)	1.04 (inactive)	0.841 (inactive)	0.0194	-0.031 (inactive)	0.193 (inactive)	1.79
CCOC(=O)C[C@H]1[C@H](OC(=O)c2ccccc2-c2ccccc2)[C@@H](NC(=O)c2ccc3ccccc3n2)c2cc(OCCCO)ccc2N1C(=O)Cc1ccc(OC)cc1	-0.783 (inactive)	0.0986	5.91 (inactive)	1.11 (inactive)	-0.0433 (inactive)	0.549 (inactive)	-0.303	0.0348 (inactive)	1.25 (inactive)	0.76
O=c1cccc(-c2ccc([N+](=O)[O-])cc2)o1	0.609 (inactive)	-0.241	0.687 (inactive)	-0.129 (inactive)	0.0448 (inactive)	-1.08 (inactive)	0.248	0.304 (inactive)	0.542 (inactive)	0.0589
C=CCOC(=O)[C@@H]1[C@H]2C(=O)O[C@H](c3ccccc3)[C@H](c3ccccc3)N2[C@H](c2ccc(OCCOC(=O)[C@@H]3C[C@@H]4C(=O)N[C@@H](CCCC[N+](C)(C)C)C(=O)N4[C@@H]3c3ccc(O)cc3)cc2)[C@@]12C(=O)Nc1ccc(I)cc12	0.0995 (inactive)	0.668	0.321 (inactive)	1.12 (inactive)	3.11 (inactive)	0.0802 (inactive)	-1.27	2.43 (inactive)	0.0539 (inactive)	0.718
COc1ccc([Si](C)(C)[C@@H]2[C@@H](CC(=O)N3CCC[C@H]3CO)O[C@]3(C(=O)N(Cc4cccc(N5C(=O)COc6ccccc65)c4)c4ccccc43)[C@H]2C)cc1	-0.194 (inactive)	0.0005	3.76 (inactive)	1.41 (inactive)	-1.47 (inactive)	0.646 (inactive)	0.324	2.66 (inactive)	1.74 (inactive)	4.12
COc1cc2c(cc1O)C(C1CC1)N(C)CC2 (stereo not given)	0.941 (inactive)	-0.0538	1.79 (inactive)	0.546 (inactive)	0.0776 (inactive)	0.573 (inactive)	-0.0452	-4.61 (inactive)	-2.57 (inactive)	-2.96
CCOC(=O)C1=C[C@@H](c2ccccc2)N(S(=O)(=O)c2ccc(C)cc2)[C@H]1c1ccc(OC)cc1	-1.11 (inactive)	1.02	1.18 (inactive)	1.07 (inactive)	0.106 (inactive)	0.512 (inactive)	-0.887	0.156 (inactive)	1.02 (inactive)	-0.348
CCOC(=O)C1=C[C@@H](C(C)(C)C)N(S(=O)(=O)c2ccc(C)cc2)[C@H]1c1cccc2ccccc12	-1.11 (inactive)	0.0927	0.564 (inactive)	0.849 (inactive)	0.31 (inactive)	0.193 (inactive)	-0.674	-0.527 (inactive)	0.13 (inactive)	0.139
Cc1ccc(S[C@]2(C(=O)NCC(F)(F)F)CC(=O)N(Cc3cc(C(F)(F)F)cc(C(F)(F)F)c3)[C@@H]2c2ccc(CO)cc2)cc1	-0.415 (inactive)	-0.146	1.74 (inactive)	0.594 (inactive)	-0.573 (inactive)	0.501 (inactive)	-0.488	-0.0338 (inactive)	0.0959 (inactive)	0.496
C=CCC(OC(C)=O)[C@@H]1[C@@H](N(Cc2cccc3ccccc23)C(=O)Cc2ccc(F)cc2)c2cc(OCCCO)ccc2N1C(=O)c1ccc2ccccc2c1 (stereo not given in full)	0.978 (inactive)	0.23	1.06 (inactive)	0.479 (inactive)	0.51 (inactive)	0.484 (inactive)	0.336	-1.5 (inactive)	0.344 (inactive)	0.453
CS(=O)(=O)CCOC(=O)C1=CC(c2ccc(CO)cc2)=CC(C2CC2)N(Cc2sc3ccccc3c2Cl)C=C1C(=O)OCCS(C)(=O)=O (stereo not given)	-3.12 (inactive)	0.141	13.8 (active)	3.35 (inactive)	0.239 (inactive)	1.39 (inactive)	0.044	0.932 (inactive)	0.186 (inactive)	-0.935
COCCCNC(=O)[C@@H]1c2ccccc2C(=O)N(C(C)C)[C@H]1c1ccc(CO)cc1	-0.476 (inactive)	0.142	0.178 (inactive)	0.211 (inactive)	-0.172 (inactive)	0.206 (inactive)	0.219	0.161 (inactive)	-0.904 (inactive)	-0.51
NC(=O)[C@@]1(Cc2ccccc2)COC(c2ccc(OCCCO)cc2)=N1	0.917 (inactive)	0.533	17.5 (active)	2.55 (inactive)	0.121 (inactive)	-0.0697 (inactive)	-0.468	-0.519 (inactive)	-1.4 (inactive)	-2.14
COc1cccc(C)c1NC(=O)O[C@H]1[C@H](OC(=O)Nc2ccc3c(c2)OCO3)[C@@H](OC(=O)Nc2ccc3c(c2)OCO3)[C@@H](OC)O[C@@H]1CO	0.132 (inactive)	-0.165	5.81 (inactive)	1.26 (inactive)	0.579 (inactive)	0.349 (inactive)	-0.227	-1.21 (inactive)	-0.747 (inactive)	-1.67
CC(=O)NCCCC[C@@H]1NC(=O)[C@@H]2C[C@H](C(=O)NCCCCCN)[C@H](c3ccc(O)cc3)N2C1=O	2.04 (inactive)	0.482	1.46 (inactive)	0.374 (inactive)	0.45 (inactive)	0.301 (inactive)	0.856	1.93 (inactive)	0.0542 (inactive)	2.86
O=C1NC(=O)C2C1C=CC(C(O)c1ccco1)N2Nc1ccc(Cl)cc1Cl (stereo not given)	-2.27 (inactive)	-0.0984	5.52 (inactive)	1.31 (inactive)	0.331 (inactive)	1.2 (inactive)	-0.992	-0.767 (inactive)	-5.58 (inactive)	-4.22
CCCCCN1CC=CC23O[C@@H]4/C=C\CCC(C)OC(=O)C4[C@H]2C(=O)N(C(CO)C(C)C)[C@@H]3C1=O (stereo not given in full)	1.66 (inactive)	-0.106	1.38 (inactive)	0.881 (inactive)	1.2 (inactive)	0.699 (inactive)	-0.0209	1.36 (inactive)	-0.231 (inactive)	1.86
C=CCNC(=O)[C@@H]1[C@H]2C(=O)O[C@H](c3ccccc3)[C@H](c3ccccc3)N2[C@H](c2ccc(O)cc2)[C@@]12C(=O)N(C(=O)OCCOC)c1ccc(C#CC3=CCCCC3)cc12	-1.1 (inactive)	0.319	1.78 (inactive)	0.836 (inactive)	-0.942 (inactive)	0.313 (inactive)	0.0229	1.61 (inactive)	0.339 (inactive)	0.344
O=C1N(CCS(=O)(=O)c2ccccc2)c2ccccc2[C@H]2OC(c3ccc(OCCCO)cc3)=N[C@@]12Cc1ccccc1	-1.05 (inactive)	0.253	31.2 (active)	27.5 (active)	3.08 (inactive)	6.96 (inactive)	0.468	-1.85 (inactive)	1.07 (inactive)	-0.191
Cc1cc(C)c(C(O)C2C=CC3C(=O)N(c4ccccc4)C(=O)C3N2Nc2ccccc2F)c(C)c1 (stereo not given)	-1.56 (inactive)	-0.0111	1.33 (inactive)	1.35 (inactive)	-0.167 (inactive)	1.32 (inactive)	-0.855	-0.611 (inactive)	-0.918 (inactive)	-0.344
CC1CC/C=C\[C@H]2OC34C=CCN(c5ccc6ccccc6c5)C(=O)[C@H]3N(CCCO)C(=O)[C@@H]4C2C(=O)O1 (stereo not given in full)	-0.866 (inactive)	-0.138	1.33 (inactive)	0.398 (inactive)	-0.0069 (inactive)	0.357 (inactive)	-0.0819	1.84 (inactive)	-1.18 (inactive)	2.84
CN(C)C(=O)[C@]1(Cc2ccccc2CN=[N+]=[N-])N=C(c2ccc(OCCCO)cc2)O[C@@H]1c1ccccc1	-0.532 (inactive)	0.457	27.1 (active)	22.9 (active)	1.76 (inactive)	0.96 (inactive)	1.87	-4 (inactive)	-2.05 (inactive)	-1.94
C=CCNC(=O)[C@@H]1[C@H]2C(=O)O[C@H](c3ccccc3)[C@H](c3ccccc3)N2[C@H](c2ccc(OCCO)cc2)[C@@]12C(=O)N(C(=O)OCCOC)c1ccc(C#Cc3ccc(OC)cc3)cc12	-0.0604 (inactive)	0.302	3.58 (inactive)	1.28 (inactive)	0.0207 (inactive)	0.776 (inactive)	-0.492	1.78 (inactive)	0.437 (inactive)	0.986
Cc1ccc(N2C(=O)c3ccccc3[C@@H](C(=O)NCCCN(C)C)[C@@H]2c2ccc(CO)cc2)nc1	0.0376 (inactive)	-0.724	1.06 (inactive)	0.392 (inactive)	0.591 (inactive)	0.304 (inactive)	-0.337	0.911 (inactive)	0.115 (inactive)	0.513
